Here are results for 19 molecules from PubChem BioAssay (NCATS).

Each structure is given as a SMILES string. Results filed as inconclusive are left out. Entries that show only a call come without a potency. Unmarked numbers belong to inactive results. Activity calls are given as the source filed them. Calls follow the shape of the dose curve; as a rule, active = well fitted inhibition curve with a large enough effect; inconclusive = small, poorly fitted or top-dose-only effect; inactive = flat fitted curve, though single readings scatter.
Also: nearly all actives have a fitted effect of over 70% in size.

In the first assay the test system is Zika virus NS2B-NS3 protease (linked construct). The assay is described as follows: Confirmatory screen NINDS AMC qHTS for Zika virus inhibitors (AID 1347152). Also: potency is read from the fitted curve at half-maximal effect.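 As to activity change, negative = inhibition: AMC fluorescence gain from cleaved Bz-Nle-KRR-AMC substrate over 15 min; top concentration of the series differs between compounds.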 Conditions: Purified linked NS2B-NS3, AMC substrate fluorescence; series mostly up to 56.6 µM. In a few lines: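 Concentration-response confirmation used the NINDS linked protease (NS2B hydrophilic domain joined to NS3 protease domain), 1 nM, with a 15-min compound preincubation. Substrate, Nle-KRR-AMC at 10 microM, was read by UV fluorescence before and after 15 min.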
For the molecule `NC1[C@H]2CN(c3nc4c(cc3F)c(=O)c(C(=O)O)cn4-c3ccc(F)cc3F)C[C@@H]12` (some centres undefined), the Potency entry was “inactive”. Turning to `Cc1cc(C(C#N)c2ccc(Cl)cc2)c(Cl)cc1NC(=O)c1cc(I)cc(I)c1O` (centres undefined), the Potency is 11.1 µM (active). The same measure, in the same setting: the value for `CC(C)(O)c1ccccc1CC[C@@H](SCC1(CC(=O)O)CC1)c1cccc(/C=C/c2ccc3ccc(Cl)cc3n2)c1` was 27.1 µM (active).

For a further assay, the system named is Zika virus NS2B-NS3 protease. The assay is described as follows: Primary screen GU AMC qHTS for Zika virus inhibitors (AID 1347154). Conditions: Zika NS2B-NS3 unlinked protease, AMC fluorogenic substrate; series mostly up to 54.1 µM. In a few lines:
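Unlinked Zika NS2B hydrophilic domain/NS3 protease domain noncovalent complex (25 nM final) in 10 mM Tris-HCl pH 8.0, 0.01% Tween 20, with AMC peptide substrate. Fluorescence (ex 340, em 450 nm) change over 15 min, room temperature; percent inhibition fitted to 4-parameter Hill equation.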
As to `CC(C)(C)C(=O)NCCCC(=O)O`, the Potency entry was “inactive”.

As for `NS(=O)(=O)c1cc2c(cc1C(F)(F)F)NC(Cc1ccccc1)NS2(=O)=O` (centres undefined), the Potency result was “inactive”. Consider `CCCCCCCCCCCCCCCCCCOCC(O)CO` (centres undefined), for which the Potency result is “inactive”. In the case of `CC(COc1ccccc1)NC(C)C(O)c1ccc(O)cc1` (centres undefined), the Potency entry was “inactive”. With `CCCCC/C(C=O)=C\c1ccccc1`, the Potency result is “inactive”.

For the molecule `Cc1c(O)cccc1C(=O)N[C@@H](CSc1ccccc1)[C@H](O)CN1C[C@H]2CCCC[C@H]2C[C@H]1C(=O)NC(C)(C)C`, the Potency result was “inactive”.

Consider `CC12CCC(CC1)C(C)(C)O2`, for which the Potency entry was “inactive”.

Consider `CN(C)CCN(Cc1ccccc1)c1ccccn1`, for which the Potency entry is “inactive”. `CC1(C)[C@@H]2CC[C@@]1(C)C(=O)C2`: the Potency entry is “inactive”. As for `Cc1cc(CC(=O)O)n(C)c1C(=O)c1ccc(Cl)cc1`, the Potency result was “inactive”. Consider `O=C1NS(=O)(=O)c2ccccc21`, for which the Potency result is “inactive”. Regarding `Cc1cc2c(cc1S(N)(=O)=O)S(=O)(=O)CCC2`, the Potency result is “inactive”. Still for that read-out and setting: the entry for `NCC(=O)CCC(=O)O` is “inactive”; for `O=C1c2c(O)cccc2Cc2cccc(O)c21` it is “inactive”; for `Oc1cccc(O)c1` it is “inactive”. For `C/C(=C(\CCOP(=O)(O)O)SC(=O)c1ccccc1)N(C=O)Cc1cnc(C)nc1N`, the activity change, negative = inhibition was 0.0847% [at 4.99 µM].
